# Tests used:
# Assay in all cases: DAPPL (digital affinity profiling via proximity ligation, sequencing); 10 mM Tris-HCl pH 7.5, 50 mM NaCl, 1 mM DTT, 4% glycerol, room temperature, 30 min; GST-TFs on glutathione beads, 16-mer random dsDNA library, 0.1% formaldehyde crosslink after washing; high values mean tight binding
# Details in all cases: protein: recombinant; tags: N-terminal GST; dsDNA, one strand shown
# ETV1 = ETV1 (Homo sapiens, UniProt P50549 1-477)
# In short: (§1)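 After expression in yeast as GST fusions, human transcription factors were bound to glutathione beads, DNA-barcoded and mixed with a tag-only sample. The pools were incubated with 200 nmole of a 16-mer random double-stranded DNA library in Tris/NaCl/DTT/glycerol buffer (30 min, room temperature), washed and crosslinked with 0.1% formaldehyde. Proximity ligation with BsaI/T4 ligase ran for 1 h at 37 °C, before PCR amplification and sequencing on an Illumina NextSeq500. Binding signal is a hexamer's read frequency for a factor divided by its frequency for the tag-only sample.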
# ERF = molecular target: T1, ERF (Homo sapiens, UniProt P50548 1-548)
# T1 sequence: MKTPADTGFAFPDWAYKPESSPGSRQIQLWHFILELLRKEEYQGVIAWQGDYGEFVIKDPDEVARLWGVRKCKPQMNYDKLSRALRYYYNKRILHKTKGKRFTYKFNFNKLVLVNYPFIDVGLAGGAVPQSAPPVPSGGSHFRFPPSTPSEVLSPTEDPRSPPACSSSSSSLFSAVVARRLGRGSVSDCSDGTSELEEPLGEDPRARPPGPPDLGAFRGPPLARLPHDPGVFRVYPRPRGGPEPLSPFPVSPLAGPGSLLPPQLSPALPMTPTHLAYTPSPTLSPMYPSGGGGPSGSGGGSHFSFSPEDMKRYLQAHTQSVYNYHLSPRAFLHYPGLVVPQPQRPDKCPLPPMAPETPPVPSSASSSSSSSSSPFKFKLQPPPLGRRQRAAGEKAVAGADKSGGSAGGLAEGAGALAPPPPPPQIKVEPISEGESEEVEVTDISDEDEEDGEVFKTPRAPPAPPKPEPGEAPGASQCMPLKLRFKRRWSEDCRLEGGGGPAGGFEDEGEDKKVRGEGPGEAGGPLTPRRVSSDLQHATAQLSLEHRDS
# In short: as §1
# ETV3L = molecular target: T2, ETV3L (Homo sapiens, UniProt Q6ZN32 1-361)
# T2 sequence: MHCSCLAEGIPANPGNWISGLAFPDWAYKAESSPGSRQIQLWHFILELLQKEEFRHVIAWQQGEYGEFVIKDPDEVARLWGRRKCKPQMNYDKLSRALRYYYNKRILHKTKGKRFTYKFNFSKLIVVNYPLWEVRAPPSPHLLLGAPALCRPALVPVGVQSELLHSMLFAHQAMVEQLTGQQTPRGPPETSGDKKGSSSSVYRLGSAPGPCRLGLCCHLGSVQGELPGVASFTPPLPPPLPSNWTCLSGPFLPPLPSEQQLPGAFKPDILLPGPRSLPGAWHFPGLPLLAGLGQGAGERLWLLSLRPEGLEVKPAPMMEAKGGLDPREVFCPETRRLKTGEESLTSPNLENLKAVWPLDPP
# In short: as §1
# ETS2 = molecular target: T3, ETS2 (Homo sapiens, UniProt P15036 1-469)
# T3 sequence: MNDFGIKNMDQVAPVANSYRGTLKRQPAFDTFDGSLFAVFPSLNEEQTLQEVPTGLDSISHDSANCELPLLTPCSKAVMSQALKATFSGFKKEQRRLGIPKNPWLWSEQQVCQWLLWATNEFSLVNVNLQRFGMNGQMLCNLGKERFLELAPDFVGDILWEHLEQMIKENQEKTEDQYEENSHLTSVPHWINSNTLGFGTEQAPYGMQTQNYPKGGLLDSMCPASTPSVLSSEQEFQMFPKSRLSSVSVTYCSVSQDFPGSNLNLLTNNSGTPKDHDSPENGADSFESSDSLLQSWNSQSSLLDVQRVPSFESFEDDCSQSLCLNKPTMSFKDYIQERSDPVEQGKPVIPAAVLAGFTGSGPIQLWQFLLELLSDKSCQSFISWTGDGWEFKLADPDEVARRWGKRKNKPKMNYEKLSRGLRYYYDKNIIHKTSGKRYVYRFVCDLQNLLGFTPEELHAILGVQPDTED
# In short: as §1
# SPDEF = molecular target: T4, SPDEF (Homo sapiens, UniProt O95238 1-335)
# T4 sequence: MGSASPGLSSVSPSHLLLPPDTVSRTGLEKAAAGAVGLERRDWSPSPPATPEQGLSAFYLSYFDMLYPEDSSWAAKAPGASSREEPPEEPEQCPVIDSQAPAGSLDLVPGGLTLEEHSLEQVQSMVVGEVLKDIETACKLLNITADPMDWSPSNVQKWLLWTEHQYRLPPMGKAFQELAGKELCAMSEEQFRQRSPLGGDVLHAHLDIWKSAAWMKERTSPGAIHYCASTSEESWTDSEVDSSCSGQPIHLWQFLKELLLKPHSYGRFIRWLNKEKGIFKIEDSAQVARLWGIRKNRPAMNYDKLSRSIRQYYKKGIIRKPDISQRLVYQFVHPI
# In short: as §1
# ETV7 = molecular target: T5, ETV7 (Homo sapiens, UniProt Q9Y603 1-341)
# T5 sequence: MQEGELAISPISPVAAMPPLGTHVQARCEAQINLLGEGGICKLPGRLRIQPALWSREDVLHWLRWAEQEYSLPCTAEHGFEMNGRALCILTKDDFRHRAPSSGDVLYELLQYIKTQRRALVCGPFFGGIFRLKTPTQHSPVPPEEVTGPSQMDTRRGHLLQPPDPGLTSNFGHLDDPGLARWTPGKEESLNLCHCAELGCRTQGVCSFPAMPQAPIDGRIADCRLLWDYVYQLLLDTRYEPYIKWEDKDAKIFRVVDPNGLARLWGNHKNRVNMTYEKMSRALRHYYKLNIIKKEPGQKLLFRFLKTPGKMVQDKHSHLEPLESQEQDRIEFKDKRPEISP
# In short: as §1
# ELF5 = molecular target: T6, ELF5 (Homo sapiens, UniProt Q9UKW6-2 1-255)
# T6 sequence: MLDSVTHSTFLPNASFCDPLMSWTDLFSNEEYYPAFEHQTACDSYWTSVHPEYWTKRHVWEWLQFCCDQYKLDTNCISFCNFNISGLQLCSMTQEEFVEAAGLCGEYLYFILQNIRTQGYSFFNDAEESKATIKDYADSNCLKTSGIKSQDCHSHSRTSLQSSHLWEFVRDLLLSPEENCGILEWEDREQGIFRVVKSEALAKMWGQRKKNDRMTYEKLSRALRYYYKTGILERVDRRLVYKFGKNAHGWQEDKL
# In short: as §1
# ETV3 = molecular target: T7, ETV3 (Homo sapiens, UniProt P41162-2 1-143)
# T7 sequence: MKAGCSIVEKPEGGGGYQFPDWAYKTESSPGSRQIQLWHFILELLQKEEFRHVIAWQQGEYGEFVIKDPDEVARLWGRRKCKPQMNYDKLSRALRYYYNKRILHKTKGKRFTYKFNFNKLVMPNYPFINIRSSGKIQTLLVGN
# In short: as §1
# ETV6 = ETV6 (Homo sapiens, UniProt P41212 1-452)
# In short: as §1
# Sequence of ETV6 (P41212 whole entry): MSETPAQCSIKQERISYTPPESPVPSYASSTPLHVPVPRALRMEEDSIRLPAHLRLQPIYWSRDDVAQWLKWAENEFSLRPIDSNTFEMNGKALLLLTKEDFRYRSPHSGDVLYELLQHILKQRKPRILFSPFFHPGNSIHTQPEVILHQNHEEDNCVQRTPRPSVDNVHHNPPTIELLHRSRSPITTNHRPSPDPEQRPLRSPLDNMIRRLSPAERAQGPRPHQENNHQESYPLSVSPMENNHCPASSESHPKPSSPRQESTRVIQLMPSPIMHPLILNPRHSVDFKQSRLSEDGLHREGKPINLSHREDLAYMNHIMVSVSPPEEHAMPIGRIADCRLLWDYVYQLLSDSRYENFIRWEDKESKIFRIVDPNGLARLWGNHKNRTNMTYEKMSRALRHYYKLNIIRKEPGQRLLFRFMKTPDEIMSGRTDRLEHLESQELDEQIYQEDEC
# Sequence of ETV1 (P50549 whole entry, the tested form may be a part): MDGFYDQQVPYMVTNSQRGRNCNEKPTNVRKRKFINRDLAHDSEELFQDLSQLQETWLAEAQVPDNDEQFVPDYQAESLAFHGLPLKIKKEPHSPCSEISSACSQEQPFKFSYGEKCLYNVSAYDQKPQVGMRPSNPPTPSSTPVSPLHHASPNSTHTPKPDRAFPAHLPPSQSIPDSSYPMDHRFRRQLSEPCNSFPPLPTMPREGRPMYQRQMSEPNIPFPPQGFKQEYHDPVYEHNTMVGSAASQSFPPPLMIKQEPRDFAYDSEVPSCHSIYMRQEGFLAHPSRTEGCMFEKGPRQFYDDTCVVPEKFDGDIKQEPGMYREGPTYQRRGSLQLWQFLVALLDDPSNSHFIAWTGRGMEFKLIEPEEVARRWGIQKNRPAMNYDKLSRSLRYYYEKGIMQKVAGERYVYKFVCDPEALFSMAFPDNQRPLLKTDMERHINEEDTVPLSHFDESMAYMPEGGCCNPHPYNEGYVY
sequence,measurement,setting,value
GCGACT,binding signal,ETV1,"1.22 fold enrichment (6-mer frequency, TF over GST control)"
same,binding signal,ERF,"1.43 fold enrichment (6-mer frequency, TF over GST control)"
same,binding signal,ETV3L,"1.17 fold enrichment (6-mer frequency, TF over GST control)"
same,binding signal,ETS2,"1.15 fold enrichment (6-mer frequency, TF over GST control)"
same,binding signal,SPDEF,"1.13 fold enrichment (6-mer frequency, TF over GST control)"
same,binding signal,ETV7,"1.14 fold enrichment (6-mer frequency, TF over GST control)"
same,binding signal,ELF5,"1.3 fold enrichment (6-mer frequency, TF over GST control)"
same,binding signal,ETV3,"1.14 fold enrichment (6-mer frequency, TF over GST control)"
same,binding signal,ETV6,"1.16 fold enrichment (6-mer frequency, TF over GST control)"

# Reference: article PMC7862700, “An all-to-all approach to the identification of sequence-specific readers for epigenetic DNA modifications on cytosine”
